KDM5B inhibitor = inhibitors of human KDM5B histone demethylase. Q9UGL1. KDM5B demethylase, FDH-coupled NADH fluorescence (FDH is formaldehyde dehydrogenase). Potency, µM (top dose mostly 57.7 µM), usual class: inhibitors. 2.6% of 220,000 active. AID 1347165; further: nearly all actives have a fitted effect of over 70% in size
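Compound dilutions met 200 nM (final) KDM5BΔAP for 10 min at room temperature before substrate addition. The substrate mix held 12.5 µM H3K4me3 with cofactors 25 µM α-ketoglutarate and 50 µM Fe²⁺. NADH signal gain over 30 min defined activity.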
SNCA viab count = counter-screen for SNCA expression inhibitors: cell viability; AID 1671193; Potency, µM (series often up to 57.1 µM), usual class: cytotoxic; 0.12% of 150,000 active; HEK-293-SNCA-luc viability, GF-AFC fluorescence, 24 h; further: nearly all actives have a fitted effect of over 30% in size
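Cytotoxicity counterscreen: after 24 h compound treatment of genome-edited SNCA-luciferase HEK-293 cells, live-cell protease substrate GF-AFC read by fluorescence after 30 min; activity scaled between DMSO (0%) and medium-only (-100%), curves Hill-fitted.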
IP6K1 inhibitor = inhibitors of human IP6K1. 0.81% of 140,000 active. Q92551. IP6K1 kinase, ADP-Glo luminescence, 2 h; hits give low values. AID 1645851. activity change, % (series mostly up to about 58 µM); in the data active means activity change below about -25%
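ADP-Glo luminescence measures ADP made by human IP6K1 during a 2 h RT reaction with ATP/IP6 (mix at 1.3 mM/130 uM); top library doses 57.5 and 19.1 uM final.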
SNCA expr inh = SNCA gene expression inhibition; HEK-293 SNCA-luciferase knock-in, luminescence, 24 h; Potency, µM (top dose mostly 57.2 µM), usual class: inhibitors; 0.17% of 140,000 active; further: nearly all actives have a fitted effect of over 45% in size
Of the large screens only hits and unclear results are named; the others gave an inactive call; ! = not confirmed by another sample. Only some compounds are listed: those with a hit (about 3% of all), similar ones and a draw of the others. Unless noted, the call rests on the fitted dose curve; in most records, active means well fitted curve in the direction sought with a large enough effect; inconclusive means small, poorly fitted or top-dose-only effect, or another doubt; inactive means no such curve, though single readings can be large; an effect the other way counts as inactive or inconclusive.

CN(C)C[C@@H]1CN(c2ncccn2)C[C@H]1NC(=O)c1ccc2cc[nH]c2c1	KDM5B inhibitor 25µM, SNCA expr inh inconclusive
O=C(O)CCSc1sc(=S)sc1SCCC(=O)O	none (no result: SNCA viab count, IP6K1 inhibitor, SNCA expr inh)
COc1ccc(CCc2nc3nccc(-c4cccc(OC)c4)n3n2)cc1	KDM5B inhibitor 18µM
NCc1ccc(-c2cc(C(F)(F)F)ccc2Cl)cc1	none
CCC(=O)NCc1nnc2c(-c3nc(C(C)C)no3)cccn12	KDM5B inhibitor inconclusive
Cc1cc(Cl)ccc1OCC(=O)N(Cc1sccc1C)CC1CCCO1 (stereo not drawn)	none (no result: SNCA viab count, IP6K1 inhibitor, SNCA expr inh)
CCOc1nccn2c(-c3ccc(CNC(=O)c4ccnn4C)cc3)cnc12	KDM5B inhibitor 40µM, SNCA expr inh inconclusive
Cc1ccc(-c2cc3c(ccn3CC3CCN([S+](C)(=O)[O-])CC3)c(N3CCOCC3)n2)cn1	KDM5B inhibitor 31.6µM
CC(C)c1noc(-c2cccn3c(CNC(=O)Cc4cccc(F)c4)nnc23)n1	KDM5B inhibitor inconclusive
CC(C)c1ccc(/C=N/NC(=O)C2CC2c2ccccc2)cc1 (stereo not drawn)	none (no result: SNCA viab count, IP6K1 inhibitor, SNCA expr inh)
O=C(O)C1CCc2nnc(C3CCCN([S+](=O)([O-])c4ccccc4)C3)n21 (stereo not drawn)	KDM5B inhibitor 56.2µM
Cc1noc(-c2ccn3c(CNC(=O)c4ccoc4)nnc3c2)n1	KDM5B inhibitor 25.1µM
CCCn1cc(C(=O)CSc2nnc(C)s2)c2ccccc21	none (no result: SNCA viab count, IP6K1 inhibitor, SNCA expr inh)
Cn1ncc2c(C(=O)NCCc3ccccc3F)cc(-c3ccc(F)cc3)nc21	none (no result: KDM5B inhibitor)
CN(C)C(=O)c1ccc2c(c1)NC(C)(COc1ccc3[nH]ccc3c1)CO2 (stereo not drawn)	none
Cc1ccc(-c2ccc(CCC(=O)O)n2-c2ccc(C)c(Cl)c2)cc1	KDM5B inhibitor inconclusive
COc1cc2c(cc1OC)C(C[C@H]1CN(S(=O)(=O)c3ccc(C#N)cc3)CC[C@H]1CC(=O)O)=NCC2	KDM5B inhibitor 28.2µM
COc1ccc(NC(=O)C(=O)c2c(C)[nH]c3ccccc23)cc1	none (no result: SNCA viab count, IP6K1 inhibitor, SNCA expr inh)
COc1ccccc1CCC(=O)N1CCCC2(C1)Nc1cccnc1NC2=NC1CCCC1 (stereo not drawn)	KDM5B inhibitor inconclusive
CC(=O)N1CCCN(C(=O)c2cc(-c3cc(Cl)cc(Cl)c3)nc3c2cnn3C)CC1	none (no result: KDM5B inhibitor, SNCA viab count, SNCA expr inh)
Cc1ccc(OCCSc2nc3ccccc3n2CC(=O)N2CCCCC2)c(C)c1	KDM5B inhibitor inconclusive, SNCA viab count 14.1µM
Cc1ccc(-c2nc(-c3cccs3)c(-c3cccs3)[nH]2)cc1	KDM5B inhibitor inconclusive
N#C/C(=C/c1ccccc1Cl)c1nc2ccccc2c(=O)[nH]1	none
O=c1c(-c2ccc(O)cc2)coc2cc(O)cc(O)c12	SNCA expr inh 2.8µM! (no result: KDM5B inhibitor)
Cc1cc(C)c(CNC(=O)c2nc(-c3cccnc3)cc3c2ccn3C(C)C)c(=O)[nH]1	none
COCCNC(=O)c1nc2nc(-c3ccccc3)c(Cl)cc2n1C	KDM5B inhibitor 39.8µM
Cc1ccc(S(=O)(=O)Nc2ccccc2SCc2cc(=O)n3cc(Cl)ccc3n2)cc1	none (no result: SNCA viab count, IP6K1 inhibitor, SNCA expr inh)
Cc1ccoc1-c1nc2ccncc2[nH]1	KDM5B inhibitor 32µM!
COc1cc2c(cc1OC)C(C[C@H]1CN(S(=O)(=O)c3cccs3)CC[C@H]1CC(=O)O)=NCC2	KDM5B inhibitor 28.2µM
N#Cc1ccc(CN2C[C@@H]3C(=O)N(CCN4CCc5ccccc5C4)C(=O)[C@@H]3C2)cc1	KDM5B inhibitor 25µM
O=C(Cn1ccn2nc3c(c2c1=O)CCCCC3)NCc1ccc(Cl)cc1	KDM5B inhibitor inconclusive
COCCn1cnc2ccc(-c3ccnn3C)nc2c1=O	KDM5B inhibitor 35µM
CC(=O)N1CCCN(c2ncnc3c2CN(C2CCCNC2)C(=O)CN3C)CC1 (stereo not drawn)	KDM5B inhibitor 50µM
CC1(CCCCc2ccccc2)COc2ccc(C(=O)NCc3cccnc3)cc2N1 (stereo not drawn)	KDM5B inhibitor 28µM
Cn1nc(C2CCNC2)c2c(C(=O)NC3CC3)cc(C3CC3)nc21 (stereo not drawn)	KDM5B inhibitor 100µM
O=C1Nc2cc(C(=O)N3CCN(c4ccccc4)CC3)ccc2N2CCCCC12 (stereo not drawn)	none (no result: SNCA viab count, IP6K1 inhibitor, SNCA expr inh)
COCCCNC(=O)c1nc2nc(-c3ccccc3)c(Cl)cc2n1C	none
COc1ccc(C(=O)N[C@@H]2CN(c3ncccn3)C[C@H]2CN(C)C)cc1OC	KDM5B inhibitor 28µM
COCCOCC1(CNC(=O)c2nc3ccccc3[nH]2)C[C@@H](O)[C@@H](O)C1 (stereo partly drawn)	KDM5B inhibitor 32µM

From PubChem
